CYP2C9 inhib = blocks human cytochrome P450 2C9; CYP2C9 Supersomes, luciferin-H conversion, luminescence; inhibition, % at 5 µM; actives 20% (n = 96,000);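 active = blocking of liver enzyme CYP2C9 beyond about 50% at 5 µM, limit read from the data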
CYP2C19 inhib = blocks human cytochrome P450 2C19; actives 21% (n = 96,000); inhibition, % at 5 µM; CYP2C19 Supersomes, luciferin-H EGE luminescence, 30 min; P33261;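 active = CYP2C19 inhibition above a set limit at 5 µM in the primary screen, cut at about 50% in these data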;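 note: plate controls were negative control wells for no effect and 2.5 mM tranylcypromine positive control for full effect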
Target sequence (P33261 whole entry, looked up): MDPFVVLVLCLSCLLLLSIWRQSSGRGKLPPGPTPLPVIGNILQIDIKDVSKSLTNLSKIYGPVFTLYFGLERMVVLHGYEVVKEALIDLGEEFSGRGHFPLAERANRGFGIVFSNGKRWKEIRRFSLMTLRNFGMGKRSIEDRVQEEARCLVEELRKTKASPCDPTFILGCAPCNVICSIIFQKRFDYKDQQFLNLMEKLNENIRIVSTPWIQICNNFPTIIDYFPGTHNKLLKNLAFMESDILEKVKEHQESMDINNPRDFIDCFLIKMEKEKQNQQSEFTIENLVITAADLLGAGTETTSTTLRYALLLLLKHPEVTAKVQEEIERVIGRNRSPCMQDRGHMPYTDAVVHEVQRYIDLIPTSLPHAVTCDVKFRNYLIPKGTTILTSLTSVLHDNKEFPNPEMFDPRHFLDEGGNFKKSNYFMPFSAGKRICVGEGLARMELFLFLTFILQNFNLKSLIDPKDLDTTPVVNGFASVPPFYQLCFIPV
Measles CPE = protection of cells from measles virus. Measles virus-infected cells, CPE protection, absorbance. protection (pct of control), % at 4 µM. actives 1.5% (n = 140,000); in the data active = protection mostly above about 24%, no sharp cut-off; inactive = mostly below about 26%
CYP2C9 activ = activators of human CYP2C9; recombinant CYP2C9, luciferin-H conversion, luminescence; stronger effect = higher value; factor 1 = untreated enzyme, 0 = blocked; activation factor at 5 µM; AID 1024; actives 1.4% (n = 96,000);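 active = activation factor of 2 or more for CYP2C9 at a 5 µM dose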;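 note: 0 = sulfaphenazole-blocked wells and 1 = vehicle-only wells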
CYP2C19 act = increases human CYP2C19 enzyme activity. recombinant CYP2C19, luciferin-H EGE luminescence; stronger effect = higher value; 0 = fully inhibited enzyme, 1 = untreated enzyme. activation factor at 5 µM. 96,000 tested, under 10 active. AID 1025;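 active = activation factor of at least 2 at 5 µM in the primary screen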;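 note: 0 = wells with 2.5 mM tranylcypromine and 1 = vehicle-only wells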
The depositor's hits bear a star; / = no result given. Compounds with a hit are over-represented: about 22% of the library has one in this group of screens.

SMILES | CYP2C9 inhib | CYP2C19 inhib | Measles CPE | CYP2C9 activ | CYP2C19 act
Cn1nnnc1SCc1nnc(-c2ccc(Cl)cc2)o1 | 14 | 78* | 6 | 0.9 | 0.2
O=C(Nc1ccccn1)C1COc2ccccc2O1 (stereo not drawn) | / | / | 28 | / | /
CCOC(=O)Cc1csc(NC(=S)NC(=O)c2ccccc2Br)n1 | / | / | 17 | / | /
CSCC[C@H](NC(=O)NCCC1=CCCCC1)C(=O)O | 39 | 24 | 10 | 0.6 | 0.8
COc1ccc(/C=N/N2CCOCC2)cc1O | / | / | 19 | / | /
O=C(c1cc2nc(-c3ccco3)cc(C(F)(F)F)n2n1)N1CCN(c2ccccn2)CC1 | 27 | 30 | 31 | 0.7 | 0.7
COc1ccccc1OCCCn1cc(C#N)c2ccccc21 | 95* | 100* | 3 | 0 | 0
COC(=O)C1=C(NC(=O)C2CCCCC2)CCS1 | / | / | 2 | / | /
COc1cccc(-c2cc(C(=O)Nc3cc(C)on3)no2)c1 | -2 | -12 | 15 | 1 | 1.1
COc1ccc(CC(=O)NC(C)c2nnc(SCC(=O)Nc3nc(C)cs3)n2C)cc1 (stereo not drawn) | 44 | 38 | 17 | 0.6 | 0.6
Cc1ccc(-n2nc3c(c2NC(=O)c2ccc(Br)o2)CSC3)c(C)c1 | 67* | 19 | 12 | 0.3 | 0.8
Cc1cccc2cc(CN(Cc3ccco3)C(c3nnnn3CCc3ccccc3)C(C)C)c(=O)[nH]c12 (stereo not drawn) | 83* | 78* | 28 | 0.2 | 0.2
COc1cccc(-c2nc3ccccc3s2)c1 | 9 | 0 | 15 | 0.9 | 1
O=C(NNc1nc(-c2ccccc2)cs1)c1ccccc1 | 53* | 40 | 19 | 0.5 | 0.6
COc1ccc(C(=S)N2CCCC2)cc1C | -42 | 91* | 2 | 1.4 | 0.1
COc1cc(/C=N/NC(=O)CN2CCCCC2)ccc1OCc1ccc(Br)cc1 | / | / | 12 | / | /
COc1ccc(-n2nc3cc(C)c(N)c(Br)c3n2)cc1 | -1 | 17 | 7 | 1 | 0.8
O=c1oc(Nc2cccc(F)c2)nc2ccccc12 | 8 | 4 | 4 | 0.9 | 1
COc1cccc(CN(Cc2cccnc2)S(=O)(=O)c2ccc(-n3cnnn3)c(C)c2)c1OC | 44 | 78* | 7 | 0.6 | 0.2
CC1CCN(C2=NC(=O)/C(=C/c3cn(-c4ccccc4)nc3-c3cccc(S(=O)(=O)N(C)C)c3)S2)CC1 | 56* | 39 | 13 | 0.4 | 0.6
CCOC(=O)N1CCN(S(=O)(=O)c2ccc3[nH]cc(C(=O)O)c(=O)c3c2)CC1 | -12 | -21 | 4 | 1.1 | 1.2
Cc1ccc(C)c2c1[nH]c1ccc([N+](=O)[O-])cc12 | 61* | 78* | 4 | 0.4 | 0.2
O=C(CS(=O)(=O)c1c[nH]c2ccccc12)Nc1ccc2c(c1)OCCO2 | 30 | 68* | 26 | 0.7 | 0.3
Cc1ccc(Cn2c(=O)c3ccccc3n3c(SCC(=O)N4CCCCC4C)nnc23)cc1 (stereo not drawn) | 16 | 11 | / | 0.8 | 0.9
CCN(CC)S(=O)(=O)c1cc(NS(=O)(=O)c2ccccc2)ccc1C | / | / | 5 | / | /
SMILES | CYP2C9 inhib | CYP2C19 inhib | Measles CPE | CYP2C9 activ | CYP2C19 act
CC1=C(C(=O)OCC(C)C)C(c2ccc(F)cc2)NC(=O)N1 (stereo not drawn) | 29 | 90* | 8 | 0.7 | 0.1
CC1(C)Cc2c(C#N)c(OCC(=O)c3ccccc3)nc(-c3ccoc3)c2CO1 | 5 | 13 | 22 | 1 | 0.9
Cc1ccc(CSCC(=O)N2CCN(c3ccccc3)CC2)cc1 | / | / | 21 | / | /
O=c1cc(O)c2sc(Nc3cccc(C(F)(F)F)c3)nc2[nH]1 | / | / | 11 | / | /
COC(=O)c1ccc(Nc2cc(C)nc(-c3ccccc3O)n2)cc1 | 59* | 21 | 10 | 0.4 | 0.8
CCOc1ccc(-c2nc(CSc3nnc(C)s3)cs2)cc1OC | 10 | 22 | 4 | 0.9 | 0.8
CCN(CC)/C(=N/S(=O)(=O)c1ccc(C)cc1)c1ccccc1 | 19 | 57* | 1 | 0.8 | 0.4
COc1ccc(-c2nc(CSCC(=O)NCCC3=CCCCC3)c(C)o2)cc1OC | 46 | 60* | 3 | 0.5 | 0.4
CCC(Sc1ncccc1C(=O)OC(C)C)C(=O)NCc1ccco1 (stereo not drawn) | 50 | 55* | 16 | 0.5 | 0.5
Brc1ccc2[nH]ncc2c1 | / | / | 19 | / | /
CC(NC(=O)c1ccc(CS(=O)(=O)c2cccc(C(F)(F)F)c2)o1)c1ccc2c(c1)OCCO2 (stereo not drawn) | 62* | 64* | 14 | 0.4 | 0.4
O=C(O)c1csc(Br)c1Br | -9 | -13 | 2 | 1.1 | 1.1
COc1ccccc1C(=O)N1CCN(CCc2ccccc2)CC1 | 49 | 61* | 20 | 0.5 | 0.4
CN1CCN(CC(C)(C)NS(=O)(=O)c2ccc(Cl)cc2)CC1 | 1 | 95* | 10 | 1 | 0.1
Cc1ccc(-c2nn(-c3ccccc3)cc2C2CC(c3cccs3)=NN2C(=O)CCCC(=O)O)cc1 (stereo not drawn) | 61* | 9 | 21 | 0.4 | 0.9
CN1CCN(CCCCC(=O)c2ccccc2)CC1 | 4 | 0 | 3 | 1 | 1
Cc1cccc(N(CC(=O)NC2CCCC2)C(=O)c2cc3cc4cccc(C)c4nc3s2)c1C | 90* | 34 | 25 | 0.1 | 0.7
Cn1nnnc1SCC1=C(C(=O)O)N2C(=O)[C@@H](NC(=O)[C@H](O)c3ccccc3)[C@H]2SC1 | / | / | 14 | / | /
CC(=O)Nc1ccc(SCC(=O)c2cc(C)n(CC(F)(F)F)c2C)cc1 | 58* | 93* | 23 | 0.4 | 0.1
CCOC(=O)c1ccc(Nc2nc(=O)c3cccnc3s2)cc1 | 50 | 1 | 71* | 0.5 | 1
Cc1csc(NC(=O)c2ccoc2C)n1 | 80* | 100* | 19 | 0.2 | 0
CCCn1nc2cc(C(=O)NCCc3cccs3)ccc2c1OCC | 34 | 54* | 20 | 0.7 | 0.5
CC(C)C(O)(C#CCN1CCCCC1)c1ccccc1 (stereo not drawn) | 11 | 72* | 15 | 0.9 | 0.3
CCCC(=O)Oc1ccc(N(C(=O)CCC)S(=O)(=O)c2cccc([N+](=O)[O-])c2)cc1 | / | / | 9 | / | /
CNS(=O)(=O)c1cc(OCC(N)=O)c(C)cc1Cl | -140 | -17 | 9 | 2.4* | 1.2
CCOC(=O)c1oc2cccc(O)c2c1CN1CCOCC1 | 37 | 60* | 3 | 0.6 | 0.4
